{"source": "PubChem BioAssay", "note": "Values joined by “and” are separate entries in the source; they are usually repeats but may differ in a detail not shown here. Equal entries are not always repeated."}
{"experiment": "differential killing of epithelial or mesenchymal cells, primary screen, imaging, PC-3E GFP, TEM4-18 mCherry, co-culture (AID 1345086);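 also: cells exposed to compound for 72 h before imaging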", "conditions": "imaging cell counts, measured here: mesenchymal TEM4-18 mCherry cell survival, at 1 µM"}
{"smiles": "O=c1cc[nH]c(=S)[nH]1", "normalised cell number": 1.07}
{"smiles": "Oc1c(I)cc(I)c2cccnc12", "normalised cell number": 1.32}
{"smiles": "O=C1C(O)=C(O)C(=O)C(O)=C1O", "normalised cell number": 1.12}
{"smiles": "CC(=O)Nc1c(I)cc(I)c(C(=O)O)c1I", "normalised cell number": 1.12}
{"smiles": "NC(N)=NCCN1CCCCCCC1", "normalised cell number": 1.23}
{"smiles": "Cc1ccc2c(Cl)cc(Cl)c(O)c2n1", "normalised cell number": 0.98}
{"smiles": "CN1CCN(c2cc3c(cc2F)c(=O)c(C(=O)O)cn3-c2ccc(F)cc2)CC1", "normalised cell number": "1.2 and 0.85"}
{"smiles": "O=c1[nH]cnc2nc[nH]c12", "normalised cell number": 1.18}
{"smiles": "C[n+]1cc2c3c(ccc2c2ccc4cc5c(cc4c21)OCO5)OCO3", "normalised cell number": 1.01}
{"smiles": "CC1(C)OC(=O)NC1=O", "normalised cell number": 1.41}
{"smiles": "CCCCCCCCCCCCCCCCCCOCC(O)CO", "note": "(stereo not given)", "normalised cell number": 0.96}
{"smiles": "CCCCCCOc1ccccc1C(N)=O", "normalised cell number": 0.94}
{"smiles": "O=C(CCCN1CCN(c2ccccn2)CC1)c1ccc(F)cc1", "normalised cell number": 1.22}
{"smiles": "CCN(CC)C(C)CN1c2ccccc2Sc2ccccc21", "note": "(stereo not given)", "normalised cell number": 0.92}
{"smiles": "CCN(CC)CCNC(=O)c1ccc(NC(C)=O)cc1", "normalised cell number": 1.13}
{"smiles": "CO/N=C1\\CN(c2nc3c(cc2F)c(=O)c(C(=O)O)cn3C2CC2)CC1CN", "note": "(stereo not given)", "normalised cell number": 1.24}
{"smiles": "CCC(=O)O[C@H]1[C@H](O[C@@H]2[C@@H](C)[C@H](O[C@H]3C[C@@](C)(OC)[C@@H](O)[C@H](C)O3)[C@@H](C)C(=O)O[C@H](CC)[C@@](C)(O)[C@H](O)[C@@H](C)C(=O)[C@H](C)C[C@@]2(C)O)O[C@H](C)C[C@@H]1N(C)C", "normalised cell number": 1.12}
{"smiles": "CCN(CCCCOC(=O)c1ccc(OC)c(OC)c1)C(C)Cc1ccc(OC)cc1", "note": "(stereo not given)", "normalised cell number": 0.97}
{"smiles": "CC(=O)Oc1cccc(O)c1", "normalised cell number": 1.33}
{"smiles": "CC(=O)OC/C=C(C)/C=C/C=C(C)/C=C/C1=C(C)CCCC1(C)C", "normalised cell number": 0.94}
{"smiles": "CN1CCN(CC(=O)N2c3ccccc3C(=O)Nc3cccnc32)CC1", "normalised cell number": 0.97}
{"smiles": "Cc1cc(=O)n(-c2ccccc2)n1C", "normalised cell number": 1.26}
{"smiles": "COc1ccc(C(=O)c2ccccc2O)c(O)c1", "normalised cell number": 1.63}
{"smiles": "Nc1nccs1", "normalised cell number": 0.98}
{"smiles": "C[N+]12CCC(CC1)C(OC(=O)C(O)(c1ccccc1)c1ccccc1)C2", "note": "(stereo not given)", "normalised cell number": 1.33}
{"smiles": "CCCCCC(C)N", "note": "(stereo not given)", "normalised cell number": 1.18}
{"smiles": "CC(CN(C)C)CN1c2ccccc2CCc2ccccc21", "note": "(stereo not given)", "normalised cell number": 1.36}
{"smiles": "C[C@H](N)[C@H](O)c1cccc(O)c1", "normalised cell number": 1.1}
{"smiles": "NCCCC[C@H](N[C@@H](CCc1ccccc1)C(=O)O)C(=O)N1CCC[C@H]1C(=O)O", "normalised cell number": 0.36}
{"smiles": "C/C=C1\\[C@H]2C=C(C)C[C@]1(N)c1ccc(=O)[nH]c1C2", "normalised cell number": 1.18}
{"smiles": "Nc1ccc(C(=O)O)cc1", "normalised cell number": 1.02}
{"smiles": "Cc1c(C(N)=O)cc([N+](=O)[O-])cc1[N+](=O)[O-]", "normalised cell number": 0.9}
{"smiles": "CCCCNc1ccc(C(=O)OCCN(C)C)cc1", "normalised cell number": 1.27}
{"smiles": "O=C(O)c1cc(=O)c2ccccc2o1", "normalised cell number": 0.78}
{"smiles": "COc1cc(OC)cc(OC)c1", "normalised cell number": 1.09}
{"smiles": "CC1(C)S[C@@H]2[C@H](NC(=O)[C@H](N)c3ccccc3)C(=O)N2[C@H]1C(=O)O", "normalised cell number": 1.12}
{"smiles": "C=Cc1c(C)c2cc3[nH]c(cc4nc(cc5nc(cc1[nH]2)C(C)=C5CCC(=O)O)C(CCC(=O)O)=C4C)c(C)c3C=C", "normalised cell number": 0.95}
{"smiles": "Cc1cc(C)cc(OCC2CNC(=O)O2)c1", "note": "(stereo not given)", "normalised cell number": 0.64}
{"smiles": "Oc1ccc(Cl)c2cccnc12", "normalised cell number": 1.45}
{"smiles": "CC(=O)Oc1ccc(C(c2ccc(OC(C)=O)cc2)c2ccccn2)cc1", "normalised cell number": 1.06}
